Compound activity deposited in PubChem BioAssay by National Center for Advancing Translational Sciences (NCATS).
TDP1 cell noCPT = qHTS for Inhibitors of human tyrosyl-DNA phosphodiesterase 1 (TDP1): qHTS in cells in absence of CPT; actives 15% (n = 420,000); Potency, µM (series often up to 46.2 µM), inactives show top-dose activity change, negative = growth inhibition, most hits filed as inhibitors; DT40 Tdp1-/- hTDP1 cells, no CPT, ATP luminescence, 48 h; note: potency is the fitted concentration of half-maximal effect; nearly all actives have a fitted effect of over 55% in size
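DT40 Tdp1-/-;hTDP1 cells, no CPT (DMSO vehicle only), 400 cells/well; compounds pin-transferred; ≥48 hr, 37 °C; CellTiter-Glo 30 min RT dark, luminescence read.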
IL-1B inflam inh = blocks inflammasome-driven IL-1 beta release | THP-1 LPS/ATP IL-1B secretion, AlphaLISA, 16 h; hits give low values | activity change, % at 57.5 µM | actives 4.7% (n = 360,000) | AID 743279; in the data active = activity change below about -50%; inconclusive = mostly about -30% to -49%
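THP-1 cells pretreated 1 hr with compounds (up to 57.5 uM final), then stimulated with LPS (250 ng/mL final) plus ATP (1.25 mM final); secreted IL-1B measured by AlphaLISA after 16 hr, decreased signal indicating inhibition.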
HT1080 IDH1KD tx = kills HT-1080 cells with IDH1 knockdown; HT-1080 IDH1 knockdown viability, ATP luminescence, 48 h; Potency, µM (titrated, usually from 46.1 µM), without a hit: at the highest dose activity, negative = toxicity, hits mostly cytotoxic; actives 2% (n = 360,000);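 note: potency is the fitted concentration of half-maximal effect; 0% = DMSO wells and -100% = cell-free medium wells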
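In this qHTS, HT-1080 cells depleted of IDH1 are exposed for 48 h at 37 °C to compound titrations. Toxicity is scored from CellTiter-Glo luminescence, with DMSO as full viability and medium alone as none.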
DT40 TDP1 CPT = DT40-hTDP1 cell growth loss with CPT | chicken DT40 Tdp1-/-;hTDP1 cells + 20 nM CPT, ATP luminescence, 48 h | Potency, µM (top dose mostly 46.2 µM), without a hit: at the top dose activity change, negative = growth inhibition, usual class: inhibitors | actives 12% (n = 420,000) | AID 686979; note: potency is the fitted concentration of half-maximal effect; nearly all actives have a fitted effect of over 55% in size
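Chicken DT40 Tdp1-/- cells stably complemented with human TDP1 were seeded at 400 cells/well in medium containing 20 nM camptothecin, exposed to pin-transferred compounds, and grown at 37 °C for at least 48 hr. Viability was read as ATP luminescence.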
HT1080-NT tox = kills 2HG-producing HT-1080-NT fibrosarcoma cells; Potency, µM (doses to about 46.1 µM), inactives show top-dose activity, negative = less viability, most hits filed as cytotoxic; HT-1080-NT fibrosarcoma viability, CellTiter-Glo ATP luminescence, 48 h; AID 686970; actives 1.6% (n = 360,000);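 note: NT is the 2HG producing partner of a matched IDH1 knockdown line; potency is the fitted concentration of half-maximal effect; 0% = DMSO-treated cells and -100% = media-only wells without cells; nearly all actives have a fitted effect of over 55% in size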
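750 cells/well, RPMI + 5% FBS; 2 h settle, compound pin-transfer, 48 h at 37 degrees C. CellTiter-Glo 10 min RT, luminescence. Normalized to DMSO and media-only wells.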
ELG1 DNA repair = ELG1-dependent DNA repair inhibition | actives 2.3% (n = 330,000) | HEK293T ELG1-luciferase reporter, luminescence, 16 h; DNA damage induced by 5-fluorouridine | Potency, µM (doses to about 46.1 µM), inactives show top-dose activity change, negative = inhibition, usual class: inhibitors | AID 504467; note: potency is the fitted concentration of half-maximal effect; nearly all actives have a fitted effect of over 55% in size
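HEK293T cells expressing luciferase-tagged ELG1 (2,000/well) received 5-Fluorouridine plus compound or DMSO for 16 hr at 37 °C. Luciferase was read by ONE-Glo luminescence after 30 min at room temperature.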
* = called active by the depositor; i = inactive; u = inconclusive; x = no result shown; [ ] = dose if it differs, or a comment. Most compounds without a hit are left out; they make up all but 19% or so of the library. Unless noted, calls come from the whole dose curve; as a rule, active = well fitted curve in the direction sought with a large enough effect; inconclusive = small, poorly fitted or top-dose-only effect, or another doubt; inactive = no such curve, though single readings can be large; an effect the other way counts as inactive or inconclusive. Unless noted, % is set by controls: 0 for no effect and ±100 for the full control effect.

SMILES	TDP1 cell noCPT	IL-1B inflam inh	HT1080 IDH1KD tx	DT40 TDP1 CPT	HT1080-NT tox	ELG1 DNA repair
Cc1ccc(C)c(NC(=O)Cc2nc(CCl)cs2)c1	20.6µM*	-2.9	8.7%	25.9µM*	-0.9%	1.5%
O[C@@H]1CN(Cc2cccs2)[C@@H](c2ccccc2)C[C@H]1n1cc(-c2ccc(F)cc2)nn1	u	-2.2	u	u	-19.8%	x
c1ccc2c(N3CCCCCC3)nc(CN3CCCCC3c3nccs3)nc2c1 (stereo unspecified)	u	x	x	-4.5%[9.04 µM]	x	x
Cc1ccc(CNC(=O)c2ccc(Cn3c(=O)c4ccccc4n(CC(=O)Nc4c(C)cc(C)cc4C)c3=O)cc2)cc1	4.61µM*	x	x	6.51µM*	x	x
CCCCN1C(=O)C(CC(=O)NCCCN(C)C)CC(C(=O)N(C(C)C)C(C)C)=C1C (stereo unspecified)	7.9%	0.0	26.3%	-5.1%	10.3%	x
CCN(CC)S(=O)(=O)c1cc(NC(=O)CNc2cccc(S(=O)(=O)N3CCCC3)c2)ccc1C	2.59µM*	u	-21.1%	3.26µM*	4.61µM*	u
CC1(Cc2ccccc2OC(F)(F)F)C(=O)Nc2ccc(OC(F)(F)F)cc21 (stereo unspecified)	20.6µM*	u	20.6µM*	20.6µM*	u	x
CCOc1ccc(NC2=CC(=O)C(=O)c3ccccc32)cc1	3.26µM*	-54.7*	u	2.31µM*	u	x
Clc1cccc(Cl)c1C[n+]1ccc2ccccc2c1	1.46µM*	13.4	u	1.64µM*	-26.5%	u
COCCNS(=O)(=O)c1ccc2c3c(cccc13)C(=O)N2C	-21.1%	-8.6	1.9%	-10.4%	3.3%	u
COc1cccc(Nc2ncc3nc(-c4cn(C)c5ccccc45)c(=O)n(C[C@H]4CCCO4)c3n2)c1	13.5%	x	x	-3.8%	x	x
Cc1ccc(Cn2c(=N)c(C(=O)NC3CCCCC3)cc3c(=O)n4ccccc4nc32)cc1	6.51µM*	6.3	18.1%	5.8µM*	10.8%	7.5%
CCc1cc2c(SCC(=O)Nc3ccc(NC(C)=O)cc3)ncnc2s1	-25.2%	-14.7	0.5%	-20.4%	-19.7%	u
Cc1oc(-c2ccc(Cl)cc2)nc1CN1CCCC(C(=O)NCc2ccco2)C1 (stereo unspecified)	23.1µM*	-50.9*	-13.6%	u	0.2%	u
CC[N+]1(C)CCC(O)(c2ccc(OC)cc2)C(C(=O)c2ccc(OC)cc2)C1 (stereo unspecified)	0.92µM*	-77.9*	4.61µM*	0.651µM*	u	x
COc1ccccc1N1CCN(C(=S)Nc2ccc3nc(N4CCOCC4)cc(C)c3c2)CC1	u	-168.4*	u	u	-0.4%	18.3µM*
OC(CSc1c(Cl)cccc1Cl)CN1CCN(c2ccc(F)cc2)CC1 (stereo unspecified)	u	-7.0	5.8%	u	17.1%	u
Cc1ccc(C(=O)CSc2nnc(N)s2)c(C)c1	1.9%	11.6	-7.0%	1.9%	-0.5%	u
N#C/C(=C/c1ccc(-c2ccccc2[N+](=O)[O-])o1)C(N)=O	4.4%	-8.7	14.3%	-0.4%	12.2%	2.3%
CC(=O)Nc1ccc(Cl)c(-c2nc3ncccc3o2)c1	-5.2%	-10.5	5.5%	18.3%	0.6%	5.4%
CCOc1cc(-c2ccc(OC(=O)c3ccc(Cl)cc3)c(OC)c2)cc(=O)c2c(C)oc(C)c12	5.17µM*	x	x	4.61µM*	x	x
CCOCCn1c(CC)nc2ccccc21	-6.0%	4.6	13.9%	7.8%	3.9%	-15.3%
COc1ccccc1CNC(=O)CCC1N=C2c3ccccc3N=C(SCC(N)=O)N2C1=O (stereo unspecified)	3.66µM*	x	x	29.1µM*	x	x
OCCCNc1ncnc2c1[nH]c1ccccc12	-16.4%	38.8	-2.9%	-10.4%	-1.7%	0.0%
CCc1ccc(-c2nc(CN3CCC(C(=O)NCc4ccco4)CC3)c(C)o2)cc1	u	u	2.4%	u	-1.8%	-14.1%
SMILES	TDP1 cell noCPT	IL-1B inflam inh	HT1080 IDH1KD tx	DT40 TDP1 CPT	HT1080-NT tox	ELG1 DNA repair
CC(C)c1c(C(=O)NCC2(N3CCOCC3)CCCC2)cnn1-c1nccc(-c2cccs2)n1	-17.8%	x	x	1.3%[9.04 µM]	x	x
CC/C(=N\N=C(/CC)c1ccccc1N)c1ccccc1N	23.1µM*	-1.1	1.8%	29.1µM*	-0.7%	x
OCCN1CCN(c2ncnc3sc4c(c23)CCCC4)CC1	u	-0.6	-11.8%	u	-2.6%	-9.6%
CN(CC(=O)Nc1ccccc1Cl)C(=O)c1cc2c(s1)CCCCC2	16.4µM*	-3.3	-17.4%	u	-15.5%	x
CCN(CCNC(=O)Nc1ccc(Cl)cc1)c1ccccc1	u	-6.2	u	u	u	5.17µM*
CN(C)Cc1csc(Nc2ccc(C(=O)c3ccccc3)cc2)n1	u	-28.4	-29.2%	18.4µM*	-7.7%	x
CCC(=O)NCC(c1cccs1)N1CCOCC1 (stereo unspecified)	-10.9%	24.0	7.5%[9.24 µM]	u	1.3%	-6.4%
CN1CCN(c2ccc(CNS(=O)(=O)Cc3ccc(Cl)cc3)cc2)CC1	16.4µM*	18.9	10.7%	u	25.6%	-15.9%
CCOC(=O)c1ccc(NC(=O)CCc2nc3cccnc3n2Cc2cccs2)cc1	18.4µM*	x	x	u	x	x
CSc1cccc(N2CC(C(=O)N(Cc3nnc(-c4ccccc4Cl)o3)C3CC3)CC2=O)c1 (stereo unspecified)	u	-17.2	-6.7%	-29.4%	-1.8%	u
COc1ccc(CCn2c(=N)c(C(=O)NC3CCCC3)cc3c(=O)n4cccc(C)c4nc32)cc1	1.84µM*	5.4	-7.3%	1.46µM*	-4.2%	-2.4%
Cc1c(C(=O)O)sc2[nH]c(=O)n(Cc3ccccc3)c(=O)c12	0.3%	49.4	0.8%	1.1%	4.2%	-0.4%
Cc1ccc(-n2c(C)cc3c2CCCC3=O)cc1	u	38.8	u	-26.8%	-2.3%	5.3%
CCNC(=O)/C(C#N)=C/c1c(N2CCN(c3ccccc3)CC2)nc2c(C)cccn2c1=O	u	7.4	0.4%	u	3.7%	u
COCCn1c(SCC(=O)N2CCCC2)nc2c(c1=O)SCC2	11.5%	14.3	3.1%	-0.8%	2.4%	x
CC(Sc1ncnc2sc(-c3ccccc3)cc12)C(=O)NCC1CCCO1 (stereo unspecified)	23.1µM*	-25.6	u	u	-11.1%	13.2%
O=C(Cn1sc2ccccc2c1=O)Nc1ccccc1	2.06µM*	-104.2*	u	2.31µM*	u	x
